The record followed here is PubChem BioAssay (EPA / NIEHS).

Records with an inconclusive call do not appear. Active and inactive are the calls of the source. Rule for the calls, unless noted: active = hit-call score of the fitted dose curve at least 0.9, where 1 is the maximum; inactive = score below 0.9.

A short description of test [1]: CCTE_Harrill_HTTr_Viability_MCF7: CCTE's 6-hour Cell Viability Assessment for the High-Throughput Transcriptomics (HTTr) Platform, in MCF-7 cells cultured in DMEM + 10% fetal bovine serum, Harrill Lab (AID 2284010). The essentials:
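PI exclusion, high-content imaging; 8-pt dilution series, 6 h exposure; bidirectional fit vs DMSO (neg. ctrl/baseline); gain of signal = loss of membrane integrity.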

Test [2] can be described thus: CCTE_Harrill_HTTr_Apoptosis_MCF7: CCTE's 6-hour Apoptosis Assessment for the High-Throughput Transcriptomics (HTTr) Platform, in MCF-7 cells cultured in DMEM + 10% fetal bovine serum, Harrill Lab (AID 2284011). In a few lines:
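Read-out: CellEvent Caspase 3/7 Green signal by high content imaging, gain-of-signal indicating apoptosis. MCF-7 cells, DMEM + 10% FBS, eight-point dilution series, 6 h exposure. Curves fitted bidirectionally relative to DMSO negative control.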

The nature of test [3]: CCTE_Harrill_HTTr_CellCount_MCF7: CCTE's Cell Proliferation Assessment for the High-Throughput Transcriptomics (HTTr) Platform, Harrill Lab (AID 2284012; active = hit-call score of the fitted dose curve at least 0.9, where 1 is the maximum;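 note: count of Hoechst-stained nuclei per well by high-content imaging in MCF-7 cells; cells exposed to compound for six hours; intended direction is loss of nuclei count meaning fewer cells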). In a few lines: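 Readout: Hoechst nuclear count by high-content imaging. MCF-7, 8-point dilution series, 6 h exposure. Bidirectional fit vs DMSO baseline.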
Test [4] can be described thus: CCTE_Shafer_MEA_acute_spike_number: CCTE's Neural Acute Assay for Total Number of Spikes, Shafer Lab (AID 2284008).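 For AC50: curve fitted for decrease in spike count so AC50 reflects inhibitors.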 The essentials: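 Rat cortical cultures, DIV 13/15, 37 C. 40 min baseline rec, cpd 0.03-40 uM, 40 min post-dose rec. Band-pass 300-5000 Hz, spike threshold 8x rms; % change in spike count per well, DMSO neg ctrl, loss-of-signal fit.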
Test [5] in a line: CCTE_Shafer_MEA_acute_firing_rate_mean: CCTE's Neural Acute Assay for Mean Firing Rate, Shafer Lab (AID 2284009).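 Note: analyzed for loss of signal so actives lower firing rate relative to DMSO.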 The essentials: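 Primary rat cortical neurons on 16-electrode MEA wells were exposed on DIV 13 or 15 to compound (0.03-40 uM). Spike counts per recording time, averaged over electrodes, were compared between 40-min baseline and 40-min post-exposure recordings as percent change.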

Test [6] can be described thus: CCTE_Shafer_MEA_acute_burst_number: CCTE's Neural Acute Assay for Single-Electrode Bursts, Shafer Lab (AID 2284013). In a few lines:
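Primary rat cortical neurons on 16-electrode MEA wells, DIV 13 or 15, exposed to compound (0.03-40 uM; ≥3 wells); 40-min recordings at 37 C before and after treatment. Burst count expressed as percent change from baseline, DMSO as negative control.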

Test [7] in a line: CCTE_Shafer_MEA_acute_burst_duration_mean: CCTE's Neural Acute Assay for Mean Burst Duration, Shafer Lab (AID 2284014).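 Note: hits are decreases in mean burst duration relative to DMSO controls.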 The essentials: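 Mean burst duration was compared between a 40 min baseline and a 40 min recording in the presence of compound (0.03-40 uM, 37 C), giving percent change per well. Cultures were rat cortical neurons at DIV 13 or 15; wells needed ≥10 active electrodes.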

Test [8] can be described thus: CCTE_Shafer_MEA_acute_per_burst_spike_number_mean: CCTE's Neural Acute Assay for Average Number of Spikes Per Burst, Shafer Lab (AID 2284015).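 Note: hits are decreases in mean spikes per burst versus baseline.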 In a few lines: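 We recorded spontaneous network firing of rat cortical neurons for 40 min before and 40 min during exposure to compound at 0.03-40 uM, at 37 C. Spikes were detected adaptively at 8x rms noise, and the change in average spikes per burst was fitted against DMSO.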

The nature of test [9]: CCTE_Shafer_MEA_acute_interburst_interval_mean: CCTE's Neural Acute Assay for Mean Interburst Interval, Shafer Lab (AID 2284016).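 Note: percent change of mean interburst interval versus each well's own pre-dose baseline; curves fitted for decrease in interburst interval relative to DMSO.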 The essentials: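 MEA recording of spontaneous network bursting in primary rat cortical cultures; mean interburst interval was compared before and after a 40-min compound exposure (0.03-40 uM) and expressed as percent change, relative to DMSO.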

Test [10] can be described thus: CCTE_Simmons_MITO_viability: CellTiter-Glo Viability Assessment for CCTE's HepG2 Seahorse XF Respirometric Screening Assay [post-hoc], Simmons Lab (AID 2284007; active = hit-call score of the fitted dose curve at least 0.9, where 1 is the maximum). In a few lines:
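Luciferase-coupled ATP luminescence, single endpoint. HepG2, post-respirometry. Compound 125 nM–100 uM final, 7 conc., 90 min. n=3 biological, technical singles. DMSO vehicle/baseline; dichlone 10 nM–100 uM, 8 conc., as positive control.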
For orientation: In ATP-based viability assays light output follows the ATP content of the culture.

For the compound `CCCCN(CC)C(=O)SCCC`, the outcome in test [1], in [2] and in test [3] was inactive.

As for `Nc1ccc2ccccc2c1`, the AC50 in test [4] and in test [5] was 0.109 µM (active) throughout. Moreover, the outcome in [1], in [2], in test [3], in test [6], in test [7] and in [8] was inactive. Further, the outcome in test [9] was inactive.

Consider `COCCOCCO`, for which the outcome in test [4], in test [5], in test [2], in test [6], in [7] and in test [8] was inactive. Further, in [9], the compound was classed as inactive.

Regarding `ClC1=C(Cl)C2(Cl)C3C(Cl)C(Cl)CC3C1(Cl)C2(Cl)Cl` (centres undefined), the call in [4], in test [5], in [1], in [2], in test [3] and in test [6] was inactive. The compound was called inactive in test [7], in test [8] and in test [9].

As to `COP(=O)(O)OC`, the outcome in test [1], in [2] and in test [3] was inactive.

For the compound `C/C(=N\NC(=O)Nc1cc(F)cc(F)c1)c1ncccc1C(=O)O`, the outcome in test [1], in test [2] and in test [3] was inactive.

For the compound `O=C(O)C1C(C(=O)O)C2(Cl)C(Cl)=C(Cl)C1(Cl)C2(Cl)Cl` (centres undefined), the compound was called inactive in [4], in [5], in test [1], in test [2], in test [3] and in test [6]. In addition, the call in [7], in [8] and in test [9] was inactive.

`CC1(C)CN=C(NN=C(/C=C/c2ccc(C(F)(F)F)cc2)/C=C/c2ccc(C(F)(F)F)cc2)NC1`: the result in test [1], in test [2] and in test [3] was inactive.

In the case of `CN(C)C(=O)Cl`, the outcome in test [1] and in test [2] was inactive.

`CCCCc1ccccc1`: the result in test [1], in [2] and in [3] was inactive.

On to `COP(=O)(CCC(=O)NCO)OC`, for which the compound was classed as inactive in test [4], in test [5], in test [6], in test [7] and in [9]. Moreover, the AC50 – broadly, the midpoint of the concentration-response curve, whichever way the signal moves – in [8] is 0.145 µM (active).

Turning to `CCOP(=S)(OCC)SCSCC`, the compound was called inactive in [10], in [2] and in [3].

`Cc1ccc(N)cc1N`: the compound was classed as inactive in [4], in test [5], in [1], in test [2], in test [3] and in test [6]. In addition, the call in [7], in [8] and in test [9] was inactive.

As for `CCOS(=O)(=O)OCC`, the result in test [1], in [2] and in test [3] was inactive.

As for `CCOc1ccc(C(C)(C)COCc2cccc(Oc3ccccc3)c2)cc1`, the compound was called inactive in test [4], in [5], in [2], in test [3], in [6] and in test [7]. Moreover, the call in test [8] was inactive. The AC50 in test [9] was 23.1 µM (active).

Turning to `CC(C)(C)c1ccccc1OP(=O)(Oc1ccccc1)Oc1ccccc1`, the AC50 in test [4] is 1.33 µM (active); in test [5], 1.33 µM (active); in [6], 1.23 µM (active); in [8], 7.23 µM (active). For the same compound, the compound was classed as inactive in test [7] and in test [9].

On to `CO/N=C(/C(=O)OC)c1ccccc1COc1ccccc1C`, for which the outcome in test [1] and in test [2] was inactive.

For the compound `O=P1(N(CCCl)CCCl)NCCCO1` (centres undefined), the result in test [1], in test [2] and in test [3] was inactive.

`CC(Cl)(Cl)C(=O)O`: the outcome in test [4], in [5], in [1], in test [2], in test [3] and in test [6] was inactive. Further, the result in [7], in test [8] and in test [9] was inactive.

Take `CCC1(c2ccccc2)C(=O)N=C(O)NC1=O` (centres undefined): the call in test [4], in test [5], in [2], in test [3], in [6] and in test [7] was inactive. The outcome in test [8] and in test [9] was inactive.

Regarding `Nc1ccc([N+](=O)[O-])cc1Cl`, the outcome in test [1], in test [2] and in [3] was inactive.

`Cc1cccc(N)c1`: the result in [1], in test [2] and in [3] was inactive.

Consider `[N-]=[N+]=[N-]`, for which the result in test [4], in test [5], in test [1], in [2], in [3] and in [6] was inactive. Moreover, the compound was called inactive in test [7], in test [8] and in [9].

For `CCC(C)(C)c1ccc(O)cc1`, the AC50 was 0.186 µM (active) in test [4], 0.186 µM (active) in [5], 0.283 µM (active) in [6] and 0.0877 µM (active) in [9]. The outcome in [7] and in test [8] was inactive.

Turning to `CSC(C)(C)C=NO`, the result in test [1], in test [2] and in test [3] was inactive.

`CCCCC(CC)COP(=O)(Oc1ccccc1)Oc1ccccc1` (centres undefined): the AC50 in test [4] and in test [5] was 15 µM (active) in each case. Moreover, the outcome in test [1], in test [2], in test [3], in [6], in test [7] and in test [8] was inactive. Further, the result in test [9] was inactive.

For `CCOP(=S)(Oc1ccc([N+](=O)[O-])cc1)c1ccccc1` (centres undefined), the results for the AC50 in test [4] and in test [5] were 24.9 µM (active) and 25 µM (active), respectively. Also, the result in [1], in [2], in test [3], in [6], in [7] and in test [8] was inactive. Besides, the outcome in test [9] was inactive.

As for `O=C(O)C(Cl)Cl`, the outcome in [1], in [2] and in test [3] was inactive.

With `ClC(Cl)(Cl)c1ccccc1`, the result in test [10], in test [4], in [5], in test [1], in test [2] and in test [3] was inactive. In addition, the compound was classed as inactive in [6], in test [7], in test [8] and in [9].

Turning to `CC(C)(C)c1ccc(O)cc1`, the compound was called inactive in [10], in test [2] and in [3].

Turning to `c1nc[nH]n1`, the outcome in test [1] and in [2] was inactive.

With `CCCCC(CC)COC(=O)c1c(Br)c(Br)c(Br)c(Br)c1C(=O)OCC(CC)CCCC` (centres undefined), the result in [1], in test [2] and in test [3] was inactive.

`Cc1c([N+](=O)[O-])cc2c(c1[N+](=O)[O-])C(C)(C)CC2(C)C`: the result in test [1], in test [2] and in test [3] was inactive.

Regarding `Cc1ccc([N+](=O)[O-])cc1C`, the result in [1] and in test [2] was inactive.

On to `c1ccc2c(c1)Nc1ccccc1S2`, for which the AC50 in test [4] was 4.42 µM (active); in [5] it was 4.45 µM (active); in test [6] it was 3.97 µM (active); in test [7], 34.9 µM (active); in test [9], 4.14 µM (active). The result in test [1], in test [2], in test [3] and in [8] was inactive.

For the compound `O=[N+]([O-])c1ccc(Cl)c(Cl)c1`, the result in [1], in [2] and in [3] was inactive.

For the compound `CCCN(CCC)c1c([N+](=O)[O-])cc(C(C)C)cc1[N+](=O)[O-]`, the result in [1] was inactive.
